D2 PAM-1: Beta-Arrestin HTS for Positive Allosteric Modulators of the Human D2 Dopamine Receptor: Potentiators | D(2) dopamine receptor (Homo sapiens), P14416 | DiscoveRx D2 beta-arrestin cells, luminescence, 90 min; 100% = 57 uM dopamine signal | potentiation, % (test concentration not listed) | 360,000 tested, 0.23% active; in the data active = potentiation above about 50%; inconclusive = mostly about 30% to 49%
Target sequence (P14416 whole entry, looked up): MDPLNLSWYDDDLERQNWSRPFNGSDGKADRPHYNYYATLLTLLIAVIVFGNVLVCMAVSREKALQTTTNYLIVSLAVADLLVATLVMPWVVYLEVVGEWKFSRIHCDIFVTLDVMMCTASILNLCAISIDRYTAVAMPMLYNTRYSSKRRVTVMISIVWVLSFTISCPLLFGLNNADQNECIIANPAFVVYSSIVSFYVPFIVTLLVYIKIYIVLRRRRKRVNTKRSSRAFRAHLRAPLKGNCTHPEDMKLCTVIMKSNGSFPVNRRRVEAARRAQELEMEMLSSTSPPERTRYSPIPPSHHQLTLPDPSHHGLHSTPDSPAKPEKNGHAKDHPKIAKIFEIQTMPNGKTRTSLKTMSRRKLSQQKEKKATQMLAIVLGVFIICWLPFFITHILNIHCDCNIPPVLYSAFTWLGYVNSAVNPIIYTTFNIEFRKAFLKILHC
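PathHunter beta-arrestin assay in DiscoveRx D2 cells. Compounds were added with an EC20 of dopamine (50 nM final) for 90 min at 37 deg C. Luminescence was read 1 h after detection reagent, with 57 uM dopamine as the EC100 control.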
D2 ag-1: Beta-Arrestin HTS for Positive Allosteric Modulators of the Human D2 Dopamine Receptor: Agonists | activation, % (concentration not given with the values) | AID 624465, 2012 | 360,000 tested, 0.084% active | D(2) dopamine receptor (Homo sapiens), P14416 | DiscoveRx PathHunter D2 beta-arrestin, luminescence, 90 min; 100% = 57 uM dopamine signal; in the data active = activation above about 40%; inconclusive = between about 15% and that limit
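Agonist mode: compounds alone added to overnight-plated D2 PathHunter cells for 90 min at 37 C, with 57 uM final dopamine (EC100) defining full response. Beta-arrestin recruitment detected by chemiluminescent reagent, read after 1 h at ambient temperature.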
D2 ag-2: HTS Assay for Allosteric Agonists of the Human D2 Dopamine Receptor: Primary Screen for Agonists | activation, % at 2 µM | HEK293 T-REx D2 cells, calcium flux agonist mode | D(2) dopamine receptor (Homo sapiens), P14416 | 340,000 tested, 0.53% active | AID 485358, 2010;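 active = activation over 3 SD above normal in the single-dose calcium agonist read, cut at about 30% in these data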
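Tetracycline-induced HEK293 T-REx cells with force-coupled D2 receptor, plated overnight at 30 C, loaded with no-wash calcium dye. After a 10 s baseline, compound was pin-added and calcium flux read kinetically for 180 s; calcium rises flagged agonists.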
D2 PAM-2: HTS Assay for Positive Allosteric Modulators of the Human D2 Dopamine Receptor: Primary Screen for Potentiators. HEK293 T-REx D2, calcium flux, EC20 dopamine potentiation. potentiation, % at 10 µM. 340,000 tested, 0.34% active. AID 485347, 2010;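 active = potentiation over 3 SD above the plate norm, cut at about 30% in these data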
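Calcium flux readout, no-wash dye, 1 read/s. Inducible HEK293 Trex D2 line, overnight 30 C. Compound alone 180 s (agonist flags), then EC20 dopamine, another 180 s to score potentiation.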
D2 antagonist: HTS Assay for Allosteric Antagonists of the Human D2 Dopamine Receptor: Primary Screen for Antagonists. HEK293 TREx D2 cells, calcium flux, dopamine EC80. inhibition, % at 10 µM. D(2) dopamine receptor (Homo sapiens), P14416. AID 485344, 2010. 340,000 tested, 2% active; in the data active = inhibition above about 30%; inactive = below that, where a call was filed
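Antagonism is scored as inhibition of an EC80 dopamine-evoked calcium signal in a force-coupled, tetracycline-inducible HEK293 T-REx D2 line, with compound present 180 s before agonist.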
A number is an active result; n = inactive; u = inconclusive; x = no result shown. Most compounds without a hit are left out; they make up all but 2.4% or so of the library.

SMILES	D2 PAM-1	D2 ag-1	D2 ag-2	D2 PAM-2	D2 antagonist
Cc1cccc(CS(=O)(=O)Cc2ccc(C(=O)N3CCC4(CC3)OCCO4)o2)c1	n	n	n	n	39.8
CN1CCC(OC(=O)C2c3ccccc3Oc3ccccc32)CC1	n	n	n	n	33.2
Oc1ccc(O)c2c1C1(Cl)C(Cl)=C(Cl)C2(Cl)C1(Cl)Cl	n	n	x	x	x
CC(CC(C)(C)N1CC1)=NNC(=O)Nc1cccc2ccccc12	n	n	x	x	x
Cc1ccccc1-c1nc(CN2C(=O)CN=C(c3ccccc3)c3ccccc32)c(C)o1	x	x	n	n	x
O=[N+]([O-])c1cccc(CN2CC=C(c3ccc(F)cc3)CC2)c1	n	n	n	n	73
O=c1c2ccccc2nc(/C=C/c2ccccc2F)n1-c1cccc(O)c1	x	x	x	n	x
CN(C)c1cccc(CN2CCN(c3ccccc3)CC2)c1	n	n	x	x	x
CCOC(=O)C1CCCN(c2ccc([N+](=O)[O-])c3nonc23)C1 (stereo unspecified)	n	n	134.7	n	51.7
CN1C[C@H](CO)C=C2c3cccc4[nH]cc(c34)C[C@H]21	n	68.5	n	n	n
CSc1ccc(C(=O)C2CCCN(CCCn3cccn3)C2)cc1 (stereo unspecified)	n	n	n	n	35.9
NS(=O)(=O)OC(CCc1ccccc1)C(Cl)(Cl)Cl (stereo unspecified)	n	n	n	n	38
O=C1CC(c2cccnc2)=NN1c1ccc(Cl)cc1Cl	n	n	n	n	n
COc1cc(C)c(CN2CC=C(c3ccc(F)cc3)CC2)cc1C	n	n	n	n	83.9
COc1ccc(Br)cc1CN1CCN(CCO)CC1	n	n	n	n	55
C[CH2][Hg][S]c1ccccc1C(=O)O	n	n	x	x	x
NNCc1ccccc1	n	n	x	x	x
CC(C)(C)n1nnnc1C(c1ccccc1)N1CCC2(CC1)C(=O)NCN2c1ccccc1 (stereo unspecified)	n	n	x	x	x
CC(N)C(=O)NC1C2C(=C(O)CC(O)C2O)C(=O)OC1(C)C(Cl)Cl (stereo unspecified)	n	n	x	x	x
N=Cc1c(O)n(-c2ccccc2)c(=O)n(-c2ccccc2)c1=O	64	n	n	n	n
Cc1ccc(-n2c(O)c(C=N)c(=O)n(-c3ccc(C)cc3)c2=O)cc1	n	n	n	n	n
N#Cc1ncc(N=Cc2ccc(N(CCCl)CCCl)cc2)s1	n	n	x	x	x
CCn1c(O)c(C=Nc2ccc(N3CCOCC3)cc2)c(=O)n(CC)c1=S	n	n	35.5	n	n
O=[N+]([O-])c1ccccc1CN1CC=C(c2ccc(F)cc2)CC1	n	n	n	n	n
CC1c2ccccc2-n2nncc2CN1C (stereo unspecified)	x	n	x	x	x
SMILES	D2 PAM-1	D2 ag-1	D2 ag-2	D2 PAM-2	D2 antagonist
CN(CC=CCN(C)P(=S)(N1CC1)N1CC1)P(=S)(N1CC1)N1CC1	n	n	x	x	x
COc1cc(CN2CC=C(c3ccc(F)cc3)CC2)cc(OC)c1	n	n	n	n	81.1
CC(=O)NC1=C(N2CC2C)C(=O)C(NC(C)=O)=C(N2CC2C)C1=O (stereo unspecified)	95	n	x	x	x
COc1cc(Br)cc(CN2CCN(C)CC2)c1O	n	n	n	n	n
CC(C)(C)NC(=O)C1CC2CCCCC2CN1 (stereo unspecified)	n	n	n	n	64.2
COc1ccc(C(c2c(O)c3ccccc3oc2=O)c2c(C)n(C)n(-c3ccccc3)c2=O)cc1 (stereo unspecified)	n	n	n	n	93
CN1C(=O)C(=Cc2cn(CC(=O)N3CCCC3)c3ccccc23)C(=O)N(C)C1=O	n	n	n	31	30
CCOC(=O)c1c(C)n(Cc2ccco2)c2c1cc(O)c1ccccc12	72	u	n	n	n
Cc1ccc2c(C)c3ccc4ccccc4c3c[n+]2c1	n	n	x	x	x

Source: PubChem
